Screening results: PubChem BioAssay, National Center for Advancing Translational Sciences (NCATS)
15-hLO inh – blocks human 15-lipoxygenase activity; actives 1.4% (n = 74,000); AID 887; purified 15hLO-1, xylenol orange hydroperoxide absorbance; Potency, µM (series often up to 57.1 µM), most hits filed as inhibitors; P16050; also: nearly all actives have a fitted effect of over 55% in size
Target sequence (P16050 whole entry, looked up): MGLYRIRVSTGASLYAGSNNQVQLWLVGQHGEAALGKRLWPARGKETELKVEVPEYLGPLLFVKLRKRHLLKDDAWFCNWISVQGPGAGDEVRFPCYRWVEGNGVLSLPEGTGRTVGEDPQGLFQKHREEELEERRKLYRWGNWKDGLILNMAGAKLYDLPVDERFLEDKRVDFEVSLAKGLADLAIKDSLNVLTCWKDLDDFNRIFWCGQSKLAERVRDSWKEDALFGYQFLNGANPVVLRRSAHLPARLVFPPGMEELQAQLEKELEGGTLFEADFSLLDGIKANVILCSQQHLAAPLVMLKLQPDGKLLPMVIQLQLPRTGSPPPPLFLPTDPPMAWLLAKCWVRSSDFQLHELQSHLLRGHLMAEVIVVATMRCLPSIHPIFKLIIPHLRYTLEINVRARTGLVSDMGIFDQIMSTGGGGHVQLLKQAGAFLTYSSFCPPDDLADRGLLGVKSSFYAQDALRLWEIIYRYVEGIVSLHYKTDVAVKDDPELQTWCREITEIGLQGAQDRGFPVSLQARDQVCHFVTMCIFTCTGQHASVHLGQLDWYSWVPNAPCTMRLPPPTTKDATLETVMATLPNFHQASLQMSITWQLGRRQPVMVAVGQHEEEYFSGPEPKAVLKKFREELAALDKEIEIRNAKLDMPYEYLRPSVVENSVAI
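40 nM 15hLO-1 + cpd, 15 min RT; start w/ 50 uM AA (final), 6 min RT; stop/detect w/ 200 uM XO + 300 uM Fe(II) in 50 mM H2SO4, 30 min; A573/A405. Buffer 25 mM Hepes pH 7.5, 0.01% Triton X-100. No-enzyme wells as negative control.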
ERK AVP inh – vasopressin-driven ERK pathway inhibition | HEK293-V1b, vasopressin-stimulated pERK AlphaScreen | actives 0.99% (n = 72,000) | Potency, µM (series often up to 57.5 µM), actives largely listed as inhibitors; also: nearly all actives have a fitted effect of over 55% in size
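Overnight-seeded V1b-HEK293 cells in 1% FBS got compound, then vasopressin (25 nM final, 5 min, 37C), then lysis buffer. AlphaScreen detection of phospho-ERK; activity normalized to basal and full-stimulation controls.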
BRCT PPI red – inhibitors of human BRCA1 BRCT-phosphoprotein interaction (red fluorophore); BRCT-phosphopeptide binding, red fluorescence polarization; Potency, µM (top dose mostly 76.9 µM), most hits filed as inhibitors; actives 0.03% (n = 75,000)
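Rhodamine-labelled pBACH1 10-mer (100 nM) bound to BRCT domain (100 nM) at pH 7.3; compounds incubated 12 min room temperature, polarization read. Free peptide defines full inhibition; unlabelled decapeptide titrated as control.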
DNA Pol III inh – inhibitors of bacterial DNA polymerase III holoenzyme. AID 603. Potency, µM (series often up to 57.1 µM). reconstituted DNA polymerase III holoenzyme replication, biochemical. actives 0.25% (n = 71,000)
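Reconstituted *E. coli* holoenzyme (0.35 nM Pol III, 1 nM beta, 154 nM SSB, 2 nM primase) was preincubated with compound for 15 min at RT. Synthesis on 1.4 nM ssM13Gori ran 35 min, then was stopped with PicoGreen/EDTA and read as dsDNA fluorescence.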
BRCT PPI green – inhibitors of human BRCA1 BRCT-phosphoprotein interaction (green fluorophore). P38398. BRCA1 BRCT-phosphopeptide binding, green fluorescence polarization. Potency, µM (highest dose often 76.9 µM), usual class: inhibitors. actives 0.05% (n = 75,000)
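Compounds were incubated for 12 min at room temperature with a complex of 100 nM fluorescein-tagged pBACH1 decapeptide and 250 nM His-tagged BRCT protein. Buffer was phosphate pH 7.3 with EDTA, DTT and Tween 20. Disruption of binding lowers the polarization signal.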
TsaE inh – YjeE (TsaE) inhibition, E. coli; Potency, µM; AID 605; purified YjeE enzyme, qHTS inhibition assay; P0AF67; actives 0.05% (n = 71,000)
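Purified YjeE (10 uM) with BODIPY Texas Red-labeled ADP probe (2 uM); compounds pin-transferred, 15 min at room temperature. Binding inhibition read as decreased fluorescence polarization; ADP titration as control.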
A number is an active result; – = inactive; ? = inconclusive; · = not tested or not shown; ! = not active in a repeat; [ ] = another dose, or the depositor's remark. Rows were chosen to be rich in hits. Some 2.4% of all compounds tested hit in one or more screens of this group. Calls follow the shape of the dose curve; as a rule, active = well fitted curve in the direction sought with a large enough effect; inconclusive = small, poorly fitted or top-dose-only effect, or another doubt; inactive = no such curve, though single readings can be large; an effect the other way counts as inactive or inconclusive.

SMILES	15-hLO inh	ERK AVP inh	BRCT PPI red	DNA Pol III inh	BRCT PPI green	TsaE inh
CCOC(=O)c1cc(-c2ccc(N)cc2)sc1N	25µM	–	–	–	–	–
O=C1c2ccc(O)c(O)c2C(=O)c2c(O)ccc(O)c21	0.251µM	3.16µM	31.6µM	·	–[3.08 µM]	·
O=C(O)C1Nc2c(O)cccc2C2C=CCC12 (centres undefined)	?	?	–	3.2µM	–	–
CCNc1nc(N)c(C(=O)c2ccc(Cl)s2)s1	–	3.2µM	–	–	–	–
C=C1C(=O)C=C2CN(C(=O)c3ccccc3)[C@@](Cc3ccc(F)cc3)(C(=O)OC)[C@@H]12	·	10µM	–	–	–	?
Nc1ccn([C@@H]2O[C@H](CO)[C@@H](O)[C@@H]2O)c(=O)n1	–	·	–	·	–	·
O=c1cc(O)cc(/C=C\c2ccc(O)c(O)c2)o1	0.79µM	?	–	6.3µM	–	–
COc1cc2c(C#N)c(N3CCN(c4ccccc4OC)CC3)nc(N)c2c(N)n1	–	25.1µM	–	–	–	–
CCn1c(SCC(=O)c2ccc(O)c(O)c2)nnc1-c1ccccc1OC	16µM	–	–	?	–	–
CC(C)Sc1oc(-c2ccco2)nc1S(=O)(=O)c1ccc(F)cc1	25µM	–	–	–	–	–
O=C(O)c1cnc2ccccc2n1	20µM	–	–	–	–	–
CCOC(=O)c1ccc(N)cc1	–	–	–	–	–[3.08 µM]	–
Cc1ccc2[nH]c3c(=O)n(CCCN4CCOCC4)cnc3c2c1	–	–	–	–	–	–
CN1CCN(c2nc(-c3cccnc3)nc3ccccc23)CC1	–	–	–	–	–	–
O=C(C1COc2ccccc2O1)N1CCc2ccccc21 (centres undefined)	16µM	–	–	?	–	–
COc1ccc(-c2cc(=O)c3ccccc3s2)cc1	?	12.6µM	–	–	–	–
COC(=O)[C@@]1(Cc2ccc(OC)cc2)[C@@H]2C(=CC(=O)[C@H]2CC(=O)C(=O)N(C)C)CN1C(=O)c1ccccc1	·	–	–	–	–	–
Cn1c(CN2CCOCC2)nnc1SCC(=O)NCCc1ccccc1	–	–	–	–	–	–
O=C(O)CCSc1nc2ccc(Br)cc2[nH]1	–	–	–	–	–	–
O=C(O)[C@@H](O)[C@@H](O)[C@H](O)C(=O)CO	–[11.4 µM]	–[11.5 µM]	–[15.4 µM]	–[11.4 µM]	–[15.4 µM]	–
NC1(C(=O)O)CC(C(=O)O)C1 (centres undefined)	20µM!	–	–	–	–	–
Cc1ccc(S(=O)(=O)N[C@H]2COC(=O)C/C=C\[C@H](C)[C@@H](NS(=O)(=O)c3ccc(C)cc3)COC(=O)C/C=C\[C@@H]2C)cc1	–[11.4 µM]	–[11.5 µM]	–[15.4 µM]	·	–[15.4 µM]	·
Cn1cccc1C(=O)N1CCC[C@@]2(CCN(c3ccccc3)C2)C1	–	?	–	–	–	–
Clc1ccccc1-c1nccc(NCc2cccs2)n1	–	15.8µM	–	–	–	–
O=c1c(-c2ccc(O)cc2)coc2cc(O)ccc12	–	–	–	–	–	–
SMILES	15-hLO inh	ERK AVP inh	BRCT PPI red	DNA Pol III inh	BRCT PPI green	TsaE inh
CC(c1ccccc1)C1C(C#N)=C(N)SC(N)=C1C#N (centres undefined)	–	–	–	–	–	–
c1ccc(-c2cnc(CSc3ncnc4sccc34)o2)cc1	15.8µM	31.6µM	–	?	–	–
COC(=O)[C@@]1(Cc2ccc(OC)cc2)[C@H]2c3cc(C(=O)N4CCCC4)n(Cc4ccsc4Br)c3C[C@H]2CN1C(=O)c1ccccc1	·	–	–	–	–	–
CC1(C)Cc2c(c(N3CCOCC3)nc3sc(-c4ccc(C(=O)O)o4)c(N)c23)CO1	20µM	?	–	–	–	–
c1ccc(-c2oc3ncnc(NCCCn4ccnc4)c3c2-c2ccccc2)cc1	–	25µM	–	–	–	–
Cc1cc2c(nc1C)CCCCN2C[C@H](O)CN1CCCc2nc(-c3ccc(Br)cc3)ccc21	–[11.4 µM]	–[11.5 µM]	–[15.4 µM]	·	–[15.4 µM]	·
Cc1nc(NC2CCCCC2)c2nc(-c3ccccc3)n(C(C)CN(C)C)c2n1 (centres undefined)	–	–	–	–	–	–
O=C(Nc1c(-c2ccccc2)nc2sccn12)c1ccccc1	–	·	–	·	–	·
Cc1cc(N)c2ccccc2[n+]1CCCCCCCCCC[n+]1c(C)cc(N)c2ccccc21	?	–	–	15.8µM!	–[3.08 µM]	?
Cn1c(=O)c2c(nc3sccn32)n(C)c1=O	–	–	–	–	–	–
N#CC1=C(N)Oc2cc(O)ccc2C1c1cccs1 (centres undefined)	?	–	–	–	–	–
CCOC(=O)c1cc(C)[nH]c(=S)c1C#N	4µM	–	–	–	–	–
CC(=O)OC[C@@H]1O[C@H](C/C=N\OC[C@@H](O)[C@H]2O[C@H]3OC(C)(C)O[C@H]3[C@@H]2O)C=C[C@@H]1OC(C)=O	–[11.4 µM]	–[11.5 µM]	–[15.4 µM]	·	–[15.4 µM]	·
O=c1c(-c2ccccc2)coc2cc(O)cc(O)c12	3.16µM	–	?	·	–[3.08 µM]	·
COC(=O)[C@@]1(Cc2ccccc2)[C@H]2c3cc(C(=O)N4CCCC4)[nH]c3C[C@H]2CN1C(=O)c1ccccc1	·	–	–	–	–	–
COc1ccccc1CN1CC[C@@]2(CCCN(S(C)(=O)=O)C2)C1	–	–	–	–	–	–
Nc1nc(-c2cccs2)c(NC(=O)c2ccccc2)s1	20µM	?	–	–	–	–
COc1ccc(-c2coc3cc(O)ccc3c2=O)c(O)c1O	12.6µM	–	–	·	–[3.08 µM]	·
O=C1c2c(O)cc(O)cc2O[C@@H](c2ccc(O)c(O)c2)[C@H]1O	12.6µM	–	–	–	–	–
NC(N)=N/N=C\c1ccc(O)c(C(=O)O)c1	–[11.4 µM]	–[11.5 µM]	–[15.4 µM]	–[11.4 µM]	–[15.4 µM]	–
CC(=O)NCCNc1ncncc1-c1ccccc1C	16µM	–	–	–	–	–
CC(=O)NCCNc1ncnc2ccc(-c3ccccc3C(F)(F)F)cc12	–	–	–	–	–	–
CC(=O)Nc1ccc(NC(C)=O)s1	20µM	–	–	–	–	–
Nc1ccn([C@H]2CC[C@@H](CO)O2)c(=O)n1	–	25.1µM	–	–	–	–
CN(C)c1ccc(-c2nc(N3CCNCC3)c3ccccc3n2)cc1	–	–	–	–	–	–
Cc1ccc(C2CC(=O)NC(SCc3ccccc3)=C2C#N)o1 (centres undefined)	–	·	–	·	–	·
